Test results: PubChem BioAssay (NCI)
Compounds without any hit were thinned out: in the full panel of roughly 83,000, 20% have a hit.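 Compound tested at a single concentration for 48 hours in 96-well plates; a percent growth value below 10 was scored as active.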 Active and inactive are the calls of the source.

How the values were obtained:
Test in all cases: NCI-60 one-dose screen, 48 h (100 = growth as untreated, 0 = no growth, -100 = all killed)
Conditions in all cases: 10 µM unless noted
SR leukemia = system: SR leukemia
RPMI-8226 leukemia = system: RPMI-8226 leukemia
OVCAR-8 ovarian = system: OVCAR-8 ovarian
OVCAR-5 ovarian = system: OVCAR-5 ovarian
OVCAR-4 ovarian = system: OVCAR-4 ovarian
SK-OV-3 ovarian = system: SK-OV-3 ovarian
IGROV1 ovarian = system: IGROV1 ovarian
HS 578T breast = system: HS 578T breast
NCI/ADR-RES ovarian = system: NCI/ADR-RES ovarian

Measured: growth

C#CCOc1ccc(/C=N/Nc2nc(-c3cc4cc(Br)cc(Br)c4oc3=O)cs2)cc1
inactive: SR leukemia 71% | RPMI-8226 leukemia 97.1% | OVCAR-8 ovarian 100% | OVCAR-5 ovarian 102% | OVCAR-4 ovarian 83.1% | SK-OV-3 ovarian 104% | IGROV1 ovarian 98.9% | HS 578T breast 91.3% | NCI/ADR-RES ovarian 94.9%

O=[N+]([O-])c1ccc(-c2nnc(SCc3ccc(O)c4ncccc34)o2)cc1
inactive: SR leukemia 45% | RPMI-8226 leukemia 15% | OVCAR-8 ovarian 22% | OVCAR-5 ovarian 49% | OVCAR-4 ovarian 17.3% | SK-OV-3 ovarian 11.1% | IGROV1 ovarian 31.7% | NCI/ADR-RES ovarian 25.3%
active: HS 578T breast 2.14%

C=CCn1c(SCC(=O)c2ccc(OC)cc2)nnc1-c1ccc(OC)cc1
inactive: SR leukemia 96.1% | RPMI-8226 leukemia 98.4% | OVCAR-8 ovarian 99.9% | OVCAR-5 ovarian 96.7% | OVCAR-4 ovarian 98% | SK-OV-3 ovarian 105% | IGROV1 ovarian 103% | HS 578T breast 103% | NCI/ADR-RES ovarian 94.9%

Clc1ccc(-c2nc3ccc(/C(=N\N=C\c4ccccc4)c4ccccc4)cc3[nH]2)cc1
inactive: SR leukemia 72.9% | RPMI-8226 leukemia 54.6% | OVCAR-8 ovarian 85.6% | OVCAR-5 ovarian 85.6% | OVCAR-4 ovarian 77.8% | SK-OV-3 ovarian 90.7% | IGROV1 ovarian 104% | HS 578T breast 99.9% | NCI/ADR-RES ovarian 87.8%

CS(=O)(=O)c1nccc(-c2c(-c3ccc(F)c(OCCc4ccc(F)cc4)c3)nc3sccn23)n1
active: SR leukemia 0.201% | RPMI-8226 leukemia -43.2% | IGROV1 ovarian -64.9%
inactive: OVCAR-8 ovarian 69.8% | OVCAR-5 ovarian 93.2% | OVCAR-4 ovarian 51.2% | SK-OV-3 ovarian 84.5% | HS 578T breast 35.5% | NCI/ADR-RES ovarian 81.3%

O=C(Nc1cc(Cl)cc(Cl)c1)Nc1ccc2oc(=O)ccc2c1
inactive: OVCAR-8 ovarian 12.5% | OVCAR-5 ovarian 36.4% | OVCAR-4 ovarian 19.5% | SK-OV-3 ovarian 25.7% | IGROV1 ovarian 26.4% | HS 578T breast 39.4% | NCI/ADR-RES ovarian 10.9%
active: SR leukemia 3.42% | RPMI-8226 leukemia 1.84%

O=C1/C(=C/c2ccc([N+](=O)[O-])cc2)SC(=Nc2ccccc2)N1Nc1ccccc1
inactive: RPMI-8226 leukemia 42.7% | OVCAR-8 ovarian 50% | OVCAR-5 ovarian 75.8% | OVCAR-4 ovarian 52.9% | SK-OV-3 ovarian 102% | IGROV1 ovarian 61.9% | HS 578T breast 79.1% | NCI/ADR-RES ovarian 45.8%
active: SR leukemia 0.29%

O=C1Nc2ccc(Br)cc2/C1=N\c1nnc(-c2ccc(Cl)cc2)o1
inactive: SR leukemia 10.9% | RPMI-8226 leukemia 62.5% | OVCAR-8 ovarian 82.6% | OVCAR-5 ovarian 98.7% | OVCAR-4 ovarian 86.4% | SK-OV-3 ovarian 73.3% | IGROV1 ovarian 55.3% | HS 578T breast 83.1% | NCI/ADR-RES ovarian 36.9%

CCNC(=NCCCN(C)C)N/C(N)=N/c1nc2ccccc2s1
inactive: SR leukemia 55.1% | RPMI-8226 leukemia 96.9% | OVCAR-8 ovarian 90.9% | OVCAR-5 ovarian 95.6% | OVCAR-4 ovarian 107% | SK-OV-3 ovarian 89.9% | IGROV1 ovarian 91.1% | HS 578T breast 92% | NCI/ADR-RES ovarian 96.8%

O=C(NCCNc1cc(-c2cn(-c3ccccc3)nc2-c2cccc(O)c2)ccn1)Nc1ccc(Cl)c(C(F)(F)F)c1
inactive: SR leukemia 65.5% | RPMI-8226 leukemia 17.5% | OVCAR-8 ovarian 74.1% | OVCAR-5 ovarian 59.9% | OVCAR-4 ovarian 73.5% | SK-OV-3 ovarian 94.6% | IGROV1 ovarian 69% | HS 578T breast 41.6% | NCI/ADR-RES ovarian 49.8%

CC(=O)c1ccc(NC(=O)COc2ccc(C3SCC(=O)N3c3ccc(Br)cc3)cc2)cc1 (stereo not given)
inactive: SR leukemia 77% | RPMI-8226 leukemia 89.6% | OVCAR-8 ovarian 97.5% | OVCAR-5 ovarian 102% | OVCAR-4 ovarian 103% | SK-OV-3 ovarian 105% | IGROV1 ovarian 89.7% | HS 578T breast 100% | NCI/ADR-RES ovarian 92.6%

O=C(/C=C/c1cn(-c2ccccc2)nc1-c1ccc(Cl)cc1)c1cc2ccccc2oc1=O
inactive: SR leukemia 45.2% | RPMI-8226 leukemia 70.8% | OVCAR-8 ovarian 52.8% | OVCAR-5 ovarian 98% | OVCAR-4 ovarian 57.2% | SK-OV-3 ovarian 92.7% | IGROV1 ovarian 35.4% | HS 578T breast 66.5% | NCI/ADR-RES ovarian 71.9%

CC(C)c1nn(-c2ccccc2)c(N2CCCCC2)c1/C=N/NC(N)=S
inactive: SR leukemia 88.8% | RPMI-8226 leukemia 78.2% | OVCAR-8 ovarian 97.1% | OVCAR-5 ovarian 98.7% | OVCAR-4 ovarian 72.4% | SK-OV-3 ovarian 106% | IGROV1 ovarian 83.9% | HS 578T breast 103% | NCI/ADR-RES ovarian 86.9%

Cc1cn(-c2cc(NC(=O)c3cncc(C#Cc4cnc5ccc(O[C@@H]6CCOC6)nn45)c3)cc(C(F)(F)F)c2)cn1
inactive: NCI/ADR-RES ovarian 40.4%
active: SR leukemia -35.6% | RPMI-8226 leukemia -29.8% | OVCAR-8 ovarian -49.7% | OVCAR-5 ovarian 0.672% | OVCAR-4 ovarian -33.1% | SK-OV-3 ovarian -22.3% | IGROV1 ovarian -9.41% | HS 578T breast -25.1%

CCN1C(=O)N(CC)C2SC(N/N=C/c3ccccc3)=NC21 (stereo not given)
active: OVCAR-8 ovarian 8.59% | NCI/ADR-RES ovarian 3.93%
inactive: SR leukemia 18.6% | RPMI-8226 leukemia 21.2% | OVCAR-5 ovarian 51.6% | OVCAR-4 ovarian 71.6% | SK-OV-3 ovarian 38.3% | IGROV1 ovarian 28% | HS 578T breast 15.8%

COc1ccc(-c2ccc3c4c(cccc24)C(=O)N(N2C(=O)c4cccc5cccc(c45)C2=O)C3=O)cc1
inactive: SR leukemia 95.3% | RPMI-8226 leukemia 29.4% | OVCAR-8 ovarian 100% | OVCAR-5 ovarian 101% | OVCAR-4 ovarian 97.5% | SK-OV-3 ovarian 100% | IGROV1 ovarian 92.4% | HS 578T breast 101% | NCI/ADR-RES ovarian 98.2%

COc1cc2oc(-c3cccc(NC(=O)c4cc(NC(=O)[C@H](C)N)ccc4Cl)c3)cc(=O)c2c(OC)c1OC
inactive: SR leukemia 73.1% | RPMI-8226 leukemia 67.2% | OVCAR-8 ovarian 69% | OVCAR-5 ovarian 106% | OVCAR-4 ovarian 85.9% | SK-OV-3 ovarian 120% | IGROV1 ovarian 96.7% | HS 578T breast 99.9% | NCI/ADR-RES ovarian 88.6%

Cc1ccc(Cc2cnc(NC(=O)/C(C#N)=C/c3ccc(-c4ccc(Cl)cc4)o3)s2)cc1
inactive: SR leukemia 85.9% | RPMI-8226 leukemia 94.3% | OVCAR-8 ovarian 97.9% | OVCAR-5 ovarian 100% | OVCAR-4 ovarian 94.6% | SK-OV-3 ovarian 90.9% | IGROV1 ovarian 86.8% | HS 578T breast 102% | NCI/ADR-RES ovarian 92.8%

COc1ccc(Cn2cc3c(c2-c2cc(OC)c(OC)c(OC)c2)CCCc2cnoc2-3)cc1
inactive: SR leukemia 13.4% | RPMI-8226 leukemia 23.4% | OVCAR-8 ovarian 43% | OVCAR-5 ovarian 34.9% | OVCAR-4 ovarian 62.3% | SK-OV-3 ovarian 58% | IGROV1 ovarian 22.1% | HS 578T breast 22.1% | NCI/ADR-RES ovarian 15.5%

CCN1CCN(c2cc(C(=O)Nc3nc4ccc(Oc5ccnc(C(=O)NC)c5)cc4s3)cc(C(F)(F)F)c2)CC1
inactive: RPMI-8226 leukemia 33% | OVCAR-8 ovarian 92.4% | OVCAR-5 ovarian 101% | OVCAR-4 ovarian 67.9% | SK-OV-3 ovarian 109% | IGROV1 ovarian 95.8% | HS 578T breast 93.1% | NCI/ADR-RES ovarian 99.6%
active: SR leukemia -3.58%
